Our source for the Potency and outcome values is PubChem BioAssay (NCATS).

Assay [1] can be described thus: NCATS anti-infectives library activity on HEK293 viability as a counter-qHTS vs the C. elegans viability qHTS (AID 1745854).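 Also: HEK293 cells exposed to compounds for 24 hr before the viability read.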 An outline of the steps: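 Cytotoxicity in human HEK293 cells is measured by ATP-dependent CellTiter-Glo luminescence following a 24 hr incubation with titrated library compounds at 37C. Top final concentration is 41.7 uM.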
On the technique in general: qHTS replaces the single test concentration by a dilution series.

Assay [2] is described as follows: NCATS anti-infectives library activity on the primary C. elegans qHTS viability assay (AID 1745855; calls by dose curve; also: potency is read from the fitted curve at half-maximal effect). The gist of the method:
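Viability is taken from GFP fluorescence of PE254-GFP-FLuc C. elegans imaged by laser cytometry over 7 days. Ten L1 worms per well grow at 21 °C on TOP10 E. coli capsules with titrated compound; levamisole marks toxicity.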

Assay [3] concerns the target Metallo-beta-lactamase type 2 (Klebsiella pneumoniae) (UniProt C7C422). The assay is described as follows: qHTS to identify inhibitors of the New Delhi Metallo-beta-lactamase (NDM): assay validation screen against the NCATS LOPAC Collection (AID 1794843).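 Also: nitrocefin turnover by NDM-1 measured as 485 nm absorbance at plateau; series mostly up to about 38 µM.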 The gist of the method: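 NDM-1 at 2 nM final in 50 mM HEPES pH 7.0 with 1 uM ZnSO4 and 0.01% Tween20 was preincubated with library compounds in DMSO. Nitrocefin (50 uM stock) was then added, and absorbance at 485 nm was read at the kinetic plateau.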

Assay [4] addresses Glutathione peroxidase 1 (Homo sapiens) (UniProt P07203). Briefly: Primary qHTS Assay for Inhibitors of Recombinant Selenoprotein Glutathione Peroxidase 1 (GPX1) (AID 1845191). Also: nearly all actives have a fitted effect of over 65% in size. Also: potency is read from the fitted curve at half-maximal effect. The gist of the method: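 10 nM GPX1 + cpd, 30 min RT; start w/ 1 mM GSH, 0.5 mM cumene hydroperoxide, 0.5 mM NADPH, 100 nM GR, 0.01% BSA; buffer 50 mM Tris-HCl pH 7.5, 2 mM EDTA, 150 mM NaCl; Fl 340/450, 0 & 15 min.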

Assay [5] concerns the target Phospholipid hydroperoxide glutathione peroxidase GPX4 (Homo sapiens) (UniProt P36969). Briefly: Primary qHTS Assay for Inhibitors of Recombinant Selenoprotein Glutathione Peroxidase 4 (GPX4) (AID 1845192). Also: nearly all actives have a fitted effect of over 65% in size. An outline of the steps: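 NADPH consumption, followed by fluorescence at 340/450 nm between 0 and 15 min, reports GPX4 activity via coupled glutathione reductase (100 nM). Enzyme 200 nM was pre-exposed to compound 30 min; 0.5 mM cumene hydroperoxide and 1 mM GSH served as substrates.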

Assay [6] is described as follows: Quantitative High-Throughput drug screen in 47 multiple myeloma cell lines against the NCATS MIPE library collection: AMO1_DSMZ cell viability assay (AID 1918927; also: nearly all actives have a fitted effect of over 30% in size; also: potency is read from the fitted curve at half-maximal effect). The gist of the method:
(§1)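 CellTiter-Glo luminescence (ATP) after 48 h compound exposure, 37C/5% CO2; 500 cells/well; MIPE 4.0 approved/investigational drugs pinned in; DMSO = 100%, media only = 0% viability.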

The nature of assay [7]: Quantitative High-Throughput drug screen in 47 multiple myeloma cell lines against the NCATS MIPE library collection: EJM_DSMZ cell viability assay (AID 1918926; also: nearly all actives have a fitted effect of over 30% in size; also: potency is read from the fitted curve at half-maximal effect). An outline of the steps: as §1
Assay [8] is described as follows: Quantitative High-Throughput drug screen in 47 multiple myeloma cell lines against the NCATS MIPE library collection: FR4_PLB cell viability assay (AID 1918924; also: nearly all actives have a fitted effect of over 35% in size; also: potency is read from the fitted curve at half-maximal effect). The gist of the method: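 Primary qHTS used for cherry-picking: cells at 500/well, library compounds for 48 h (37C, 5% CO2), luminescent ATP assay.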
The nature of assay [9]: Quantitative High-Throughput drug screen in 47 multiple myeloma cell lines against the NCATS MIPE library collection: ARP1_JJKsccF8 cell viability assay (AID 1918928; also: nearly all actives have a fitted effect of over 40% in size; also: potency is read from the fitted curve at half-maximal effect). An outline of the steps: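 Myeloma cells, 500 per well, were exposed to MIPE 4.0 drugs by pin transfer for 48 h at 37 °C, 5% CO2. Viability was read as ATP luminescence with CellTiter-Glo, normalised to DMSO-only (100%) and medium-only (0%) wells.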

The nature of assay [10]: Quantitative High-Throughput drug screen in 47 multiple myeloma cell lines against the NCATS MIPE library collection: ARD_JJKsccE7 cell viability assay (AID 1918929; also: potency is read from the fitted curve at half-maximal effect). The gist of the method: as §1
The nature of assay [11]: Viability counterscreen for agonist of constitutive androstane receptor (CAR) against the NCATS DSHEA and TCM libraries (AID 1794838).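 Also: HepG2 cells with CYP2B6 reporter and hCAR plus 0.75 µM PK11195 antagonist.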 An outline of the steps: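 Cell health was measured as CellTiter-Fluor signal in HepG2-CYP2B6-hCAR cells treated for 24 h with substances alongside the hCAR antagonist PK11195 (0.75 uM final).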
On the technique in general: Counterscreens check selectivity or assay interference.

Assay [12] concerns the target Nuclear receptor subfamily 1 group I member 3 (Homo sapiens) (UniProt Q14994). Briefly: Primary qHTS for agonist of constitutive androstane receptor (CAR) against the NCATS DSHEA and TCM libraries (AID 1794839).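 Also: HepG2 cells expressing human CAR with a CYP2B6 reporter plus PK11195 antagonist; luciferase reporter luminescence read with ONE-Glo.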 The gist of the method:
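qHTS, agonist mode: HepG2-CYP2B6-hCAR, 2,500 cells/well, 5 h attach; cpds + PK11195 0.75 µM final; 24 h, 37 °C, 5% CO2. Readouts: CellTiter-Fluor (405/540 nm), then ONE-Glo luminescence.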

Assay [13] can be described thus: HepG2 viability counterscreen (readout 2: ATP content) against the NCATS DSHEA and TCM libraries (AID 1794840). The gist of the method:
(§2)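 Same wells read twice: first fluorescence from cleaved GF-AFC substrate (25 uM final, 30 min, 37C) for live-cell protease, then CellTiter-Glo luminescence after 30 min at room temperature for ATP. HepG2 cells were exposed ~24 h to substances.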

Assay [14] in a line: HepG2 viability counterscreen (readout 1: protease activity) against the NCATS DSHEA and TCM libraries (AID 1794841).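 Also: cells exposed to compounds for about 24 h before the protease read.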 The gist of the method:
as §2

Assay [15] has as its target Luciferin 4-monooxygenase (Photinus pyralis) (UniProt P08659). Briefly: Primary firefly luciferase (FLuc) qHTS assay for identification of artifact compounds. (AID 1845220). Also: nearly all actives have a fitted effect of over 60% in size. As to conditions: outcome: dose series up to 54.1 µM. An outline of the steps:
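FLuc 10 nM; luciferin 10 uM; ATP 10 uM; Tris-acetate pH 7.6, Mg-acetate 10 mM; 15 min RT preincubation; 5 min reaction; luminescence.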

The test system of assay [16] is Nanoluciferase (engineered Oplophorus gracilirostris luciferase). Briefly: Primary Nanoluciferase (NLuc) qHTS assay for identification of artifact compounds. (AID 1845222).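 Also: NLuc secreted into diluted conditioned medium of S16 cells; series mostly up to about 54 µM.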 An outline of the steps:
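NLuc from S16 cell medium (1:55) plus test compounds, 15 min, room temperature. Luminescence after Nano-Glo (1:100) addition, 5 min.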

The nature of assay [17]: Primary redox qHTS assay for identification of artifact compounds. (AID 1845223). The gist of the method:
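Amplex Red (25 uM) and HRP (250 mU/mL) in HBSS, with compounds for 15 min, then 250 uM DTT for 30 min, room temperature, dark. Fluorescence 525/598 nm read; normalized to DMSO and 10 uM DA3003; Hill fit.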

Assay [18] can be described thus: Primary fluorescence-based thiol-reactive (MSTI) qHTS assay for identification of artifact compounds. (AID 1845221).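 Also: series mostly up to about 54 µM; thiol-reactive compounds lower the probe fluorescence signal; nearly all actives have a fitted effect of over 65% in size.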 An outline of the steps:
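Reactivity toward the thiol probe MSTI (4 uM) is scored by fluorescence at Ex/Em 525/598 nm after 1 h at room temperature. Acetyl-MSTI and MSTI define the activity scale.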

Inconclusive results are not listed. The source holds several records for some structures; these can differ, active in one and inactive in another. The source made the active and inactive calls. Unless noted, calls follow the shape of the dose curve; as a rule, active = well fitted curve in the direction sought with a large enough effect; inconclusive = small, poorly fitted or top-dose-only effect, or another doubt; inactive = no such curve, though single readings can be large; an effect the other way counts as inactive or inconclusive.

Sequence of Phospholipid hydroperoxide glutathione peroxidase GPX4 (Homo sapiens) (P36969 whole entry, looked up): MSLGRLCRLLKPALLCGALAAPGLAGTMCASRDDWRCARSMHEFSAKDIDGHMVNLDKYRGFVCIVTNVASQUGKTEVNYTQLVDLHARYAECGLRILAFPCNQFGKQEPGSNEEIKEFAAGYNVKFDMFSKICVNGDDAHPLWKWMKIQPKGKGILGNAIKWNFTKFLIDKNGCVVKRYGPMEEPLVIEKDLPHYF
Sequence of Metallo-beta-lactamase type 2 (Klebsiella pneumoniae) (C7C422 whole entry, looked up): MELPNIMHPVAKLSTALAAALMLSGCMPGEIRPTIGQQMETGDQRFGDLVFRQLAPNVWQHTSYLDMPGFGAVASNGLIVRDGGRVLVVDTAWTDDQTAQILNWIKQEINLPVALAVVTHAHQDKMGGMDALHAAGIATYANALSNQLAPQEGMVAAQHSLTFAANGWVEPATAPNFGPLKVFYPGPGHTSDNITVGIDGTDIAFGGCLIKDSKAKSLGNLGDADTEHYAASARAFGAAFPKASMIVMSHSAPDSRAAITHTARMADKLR
Sequence of Glutathione peroxidase 1 (Homo sapiens) (P07203 whole entry, looked up): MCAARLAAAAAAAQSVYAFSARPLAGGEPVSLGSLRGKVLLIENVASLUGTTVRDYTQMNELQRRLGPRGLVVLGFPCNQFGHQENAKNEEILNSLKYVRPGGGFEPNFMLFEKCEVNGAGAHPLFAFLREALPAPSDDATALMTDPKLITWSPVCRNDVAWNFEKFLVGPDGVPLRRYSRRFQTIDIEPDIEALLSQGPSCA
Sequence of Nuclear receptor subfamily 1 group I member 3 (Homo sapiens) (Q14994 whole entry, looked up): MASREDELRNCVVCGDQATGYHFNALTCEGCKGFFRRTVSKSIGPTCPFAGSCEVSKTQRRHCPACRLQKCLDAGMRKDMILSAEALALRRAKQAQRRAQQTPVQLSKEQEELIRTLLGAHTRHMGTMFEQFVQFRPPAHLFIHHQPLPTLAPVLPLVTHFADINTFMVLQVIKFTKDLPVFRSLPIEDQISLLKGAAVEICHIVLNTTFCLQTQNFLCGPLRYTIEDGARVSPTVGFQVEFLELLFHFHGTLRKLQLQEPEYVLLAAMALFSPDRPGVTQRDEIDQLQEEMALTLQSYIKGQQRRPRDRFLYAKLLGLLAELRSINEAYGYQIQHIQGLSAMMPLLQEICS

For `OCCN(CCO)c1nc(N2CCCCC2)c2nc(N(CCO)CCO)nc(N3CCCCC3)c2n1`, the Potency result in assay [1], in [4] and in [5] was “inactive” each time. Besides, the figures for the Potency in assay [2] and in assay [6] were 816 nM (active) and 23500 nM (active), respectively. Further, in assay [3], the compound was classed as inactive.
As for `COc1cc2nc(N3CCN(C(=O)C4COc5ccccc5O4)CC3)nc(N)c2cc1OC` (configuration not stated), the Potency result in [1], in assay [5] and in assay [7] was “inactive” each time. The Potency in assay [2] was 23000 nM (active); in [4], 18 µM (active) and inactive. For the same compound, the outcome in assay [3] was inactive.
On to `Cc1cn([C@H]2C[C@H](N=[N+]=[N-])[C@@H](CO)O2)c(=O)[nH]c1=O`, for which the Potency result in assay [1], in [4], in [5], in assay [8], in assay [6] and in [9] was “inactive” in each case. Further, in assay [10], the Potency result is “inactive”. Further, the Potency in assay [7] was 7430 nM (active).
Regarding `NC12CC3CC(CC(C3)C1)C2`, the Potency result in assay [1], in assay [4] and in [5] was “inactive” in each case. Also, the result in assay [3] was inactive.
Consider `COc1ccccc1OCC(O)CN1CCN(CC(=O)Nc2c(C)cccc2C)CC1` (configuration not stated), for which the Potency entry in [1], in assay [4], in assay [5], in [7], in [6] and in assay [9] was “inactive” each time. In addition, the Potency entry in assay [10] is “inactive”.
In the case of `O=c1c(O)c(-c2ccc(O)c(O)c2)oc2cc(O)cc(O)c12`, the compound was called inactive in [11], in assay [12], in [13], in [14] and in assay [3]. For the same compound, the Potency result in assay [4] and in assay [5] was “inactive” in each case. Further, the Potency in [7] is 20900 nM (active).
With `Cc1cc(C(C)(C)C)c(O)c(C)c1CC1=NCCN1`, the call in assay [3], in assay [15], in assay [16] and in assay [17] was inactive. In addition, the Potency entry in assay [4], in [5], in [8], in [7], in assay [6] and in [9] was “inactive” in each case. Also, the Potency entry in assay [10] is “inactive”.
On to `Clc1ccc2c(c1)C(N1CCNCC1)=Nc1ccccc1O2`, for which the compound was classed as inactive in [3], in [15], in [18], in assay [16] and in [17]. The Potency entry in [4], in assay [5] and in assay [7] was “inactive” in each case.
In the case of `CC[C@@]1(O)C(=O)OCc2c1cc1n(c2=O)Cc2cc3c(CN(C)C)c(O)ccc3nc2-1`, the outcome in assay [3], in assay [15], in assay [18], in [16] and in assay [17] was inactive. Further, the Potency result in assay [4] and in assay [5] was “inactive” throughout. For the same compound, the Potency in assay [7] was 935 nM (active); in [6], 264 nM (active); in assay [9], 2960 nM (active); in [10], 2640 nM (active).
For the compound `Cc1cn([C@H]2C=C[C@@H](CO)O2)c(=O)[nH]c1=O`, the Potency entry in assay [1], in [4], in [5], in assay [7], in assay [6] and in assay [9] was “inactive” in each case. Moreover, the Potency result in assay [10] was “inactive”. Moreover, the outcome in [3] was inactive.
With `C[C@H]1c2cccc(O)c2C(O)=C2C(=O)[C@]3(O)C(O)=C(C(N)=O)C(=O)[C@@H](N(C)C)[C@@H]3[C@@H](O)[C@@H]21`, the Potency result in assay [1], in [4], in [5] and in assay [6] was “inactive” in each case. In addition, the Potency was 1150 nM (active) in assay [2] and 26400 nM (active) in assay [8]. For the same compound, the result in [3] was inactive.
With `COc1ccccc1OCCNCC(O)COc1cccc2[nH]c3ccccc3c12` (configuration not stated), the result in assay [3] was inactive. Also, the Potency entry in [4] and in assay [5] was “inactive” throughout.
